Experimental findings from PubChem BioAssay (Tox21) are described below.

Inconclusive results are not listed. Where a call stands in place of a potency, no number is given. Calls of active or inactive are those of the source. The call rests on the fitted dose curve; in most records, active means well fitted inhibition curve with a large enough effect in the repeat runs; inconclusive means weak or mixed curves; inactive means flat fitted curve, though single readings scatter.
Potency means the concentration at half of the fitted maximal effect.

Sequence of Voltage-gated inwardly rectifying potassium channel KCNH2 (Homo sapiens) (Q12809 whole entry, looked up): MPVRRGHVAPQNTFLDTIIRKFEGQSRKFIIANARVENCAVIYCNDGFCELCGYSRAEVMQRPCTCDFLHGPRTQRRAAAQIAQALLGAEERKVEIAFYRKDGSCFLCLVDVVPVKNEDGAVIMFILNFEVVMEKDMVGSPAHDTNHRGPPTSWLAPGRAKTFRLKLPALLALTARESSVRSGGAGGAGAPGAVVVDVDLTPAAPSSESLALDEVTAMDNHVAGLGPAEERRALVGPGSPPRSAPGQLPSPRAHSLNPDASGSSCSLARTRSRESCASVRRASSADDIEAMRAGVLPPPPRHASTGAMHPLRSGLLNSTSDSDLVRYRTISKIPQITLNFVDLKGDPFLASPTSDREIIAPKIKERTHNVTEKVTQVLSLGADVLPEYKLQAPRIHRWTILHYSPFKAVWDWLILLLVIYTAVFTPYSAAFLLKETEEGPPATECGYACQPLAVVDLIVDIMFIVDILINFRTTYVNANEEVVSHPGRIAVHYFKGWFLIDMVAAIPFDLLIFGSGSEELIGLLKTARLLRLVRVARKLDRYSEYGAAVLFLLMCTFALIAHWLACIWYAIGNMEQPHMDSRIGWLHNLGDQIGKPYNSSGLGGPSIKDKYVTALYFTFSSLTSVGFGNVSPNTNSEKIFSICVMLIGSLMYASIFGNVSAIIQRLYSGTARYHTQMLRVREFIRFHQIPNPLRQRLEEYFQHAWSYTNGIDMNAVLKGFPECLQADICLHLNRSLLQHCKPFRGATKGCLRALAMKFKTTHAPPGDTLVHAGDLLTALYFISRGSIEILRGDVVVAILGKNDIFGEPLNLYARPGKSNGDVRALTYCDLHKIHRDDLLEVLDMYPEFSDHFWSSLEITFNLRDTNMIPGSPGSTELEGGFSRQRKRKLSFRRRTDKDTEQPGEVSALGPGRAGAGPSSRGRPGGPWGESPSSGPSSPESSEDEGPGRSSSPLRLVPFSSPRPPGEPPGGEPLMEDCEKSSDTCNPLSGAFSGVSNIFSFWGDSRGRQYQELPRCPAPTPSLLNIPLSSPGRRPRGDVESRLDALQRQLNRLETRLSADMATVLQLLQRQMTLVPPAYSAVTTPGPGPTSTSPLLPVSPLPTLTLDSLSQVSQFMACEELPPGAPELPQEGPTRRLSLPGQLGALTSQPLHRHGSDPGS

For this assay, the target named is Voltage-gated inwardly rectifying potassium channel KCNH2 (Homo sapiens) (UniProt Q12809). Kind of assay: Human Ether-a-go-go-Related Gene (hERG) channel small molecule antagonists: fluorescence cell-based qHTS assay (AID 1671200). Further: nearly all actives have a fitted effect of over 50% in size. The note with it: hERG-U2OS cells, FluxOR thallium flux fluorescence; series mostly up to 76.8 µM. The text has this:
National Center for Advancing Translational Sciences [NCATS]
U.S. Environmental Protection Agency [EPA]
National Institutes of Environmental Health Sciences [NIEHS]
National Toxicology Program [NTP]
U.S. Food and Drug Administration [FDA]
Mutations in the hERG channel cause Long QT (LQT) syndrome. LQT syndrome is a cardiac disorder which can cause ventricle arrhythmia and sudden death. Additionally, compounds which block the hERG channel can cause acquired LQT syndrome. Several FDA approved drugs have been removed from the market due to their hERG blocking activity. A cell-based hERG channel inhibition assay can be used to screen chemical compounds that inhibit hERG channel. This assay measures hERG channel activity using thallium ions as surrogate ions to measure potassium into the cells.
Tox21 Assay Protocol Summary:
hERG-U2OS cells were resuspended in culture medium and dispensed into 1536-well, black wall/clear-bottom plates at 1000cells/well/3uL using a Multidrop Combi dispenser (Thermo Fisher, Waltham, MA). After plates were incubated at 37 C overnight, 3 uL of Loading Buffer provided by FluxOR II Potassium Ion Channel Assay kit (Thermo, Carlsbad, CA) was added to each well. The assay plates were then incubated at room temperature in the dark for 1h. […] After the assay plates were incubated at room temperature for 10 min, 1 uL of Stimulus Buffer provided by FluxOR II Potassium Ion Channel Assay kit was added into each well and fluorescence intensity (480nm excitation/540nm emission) was continuously measured for 2 min at 1 second intervals using a Functional Drug Screening System (FDSS) 7000EX kinetic plate reader (Hamamatsu, Japan).
In the case of `CC1=C(Br)C(=O)C(Br)=C/C1=C(/c1ccccc1S(=O)(=O)O)c1cc(Br)c(O)c(Br)c1C`, the Potency result is “inactive”.

For `CCCCCCC(C)(C)C(=O)O`, the Potency result is “inactive”.

For `C[C@@]12CCC[C@H]1[C@@H]1CC[C@H]3C[C@@H](O)CC[C@]3(C)[C@H]1CC2`, the Potency entry was “inactive”.

For the compound `C=C(C)CCCC(C)CCO` (stereo not given), the Potency result is “inactive”.

`CCCCN(CCN(CCCC)C(=O)N1CCOCC1)C(=O)N1CCOCC1`: the Potency entry was “inactive”.

In the case of `CCC(OCCCOC)OC(C)=O` (stereo not given), the Potency result was “inactive”.

Turning to `C[C@H]1C[C@H](O)c2ccsc2S1(=O)=O`, the Potency result was “inactive”.

In the case of `CC(=O)[C@H]1[C@H](C#N)C[C@H]2[C@@H]3CC=C4C[C@@H](O)CC[C@]4(C)[C@H]3CC[C@@]21C`, the Potency result is “inactive”.

`Nc1nc2ccc([N+](=O)[O-])cc2s1`: the Potency entry is “inactive”.

Regarding `C=Cc1ccc(S(=O)(=O)O)cc1`, the Potency result is “inactive”.

`O=c1c(O)c(-c2ccc(O)cc2)oc2cc(O)cc(O)c12`: the Potency entry was “inactive”.

With `CCC(=O)OC`, the Potency result was “inactive”.

For `CC(C)Nc1cccnc1N1CCN(C(=O)c2cc3cc(NS(C)(=O)=O)ccc3[nH]2)CC1`, the Potency is 9.52 µM (active).

Regarding `C=C(C)C(=O)OCCOCCOC(=O)C(=C)C`, the Potency result is “inactive”.

As for `CNC(=O)c1cnn(-c2nc(N)c3ncn([C@@H]4O[C@H](CO)[C@@H](O)[C@H]4O)c3n2)c1`, the Potency entry is “inactive”.

Take `CC1(C)O[C@@H]2C[C@H]3[C@@H]4C[C@H](F)C5=CC(=O)C=C[C@]5(C)[C@H]4[C@@H](O)C[C@]3(C)[C@]2(C(=O)CO)O1`: the Potency result was “inactive”.

For the compound `COc1ccc(OC(=O)N(CC(=O)O)Cc2ccc(OCCc3nc(-c4ccccc4)oc3C)cc2)cc1`, the Potency result was “inactive”.

Turning to `Cc1cc(C)c(N)cc1C`, the Potency entry was “inactive”.

For `Cc1ccc(Cl)c(Nc2ccccc2C(=O)O)c1Cl`, the Potency result was “inactive”.

Consider `Cc1cc(O)ccc1O`, for which the Potency result is “inactive”.

As for `Oc1cccc(Nc2ccccc2)c1`, the Potency result was “inactive”.

As for `O=C=Nc1ccc(Cl)c(Cl)c1`, the Potency result is “inactive”.

For `CC(C)(O)c1ccc(CNC(=O)c2cccnc2Oc2ccc3nonc3c2)cc1`, the Potency entry was “inactive”.

With `Cc1ccc(C(C)(C)O)cc1`, the Potency result was “inactive”.

As to `COc1ccccc1Oc1c(NS(=O)(=O)c2ccc(C(C)(C)C)cc2)nc(-c2ncccn2)nc1OCCO`, the Potency result is “inactive”.

In the case of `CC(CCC(=O)O)C(=O)O` (stereo not given), the Potency entry was “inactive”.

Consider `CC(C)C=O`, for which the Potency result is “inactive”.

For the compound `Nc1cccc2c1CN(C1CCC(=O)NC1=O)C2=O` (stereo not given), the Potency result was “inactive”.

Turning to `OCCOCC#CCOCCO`, the Potency result was “inactive”.

In the case of `CCCCCCCCCI`, the Potency entry is “inactive”.

Take `CCCCCC[C@@H](O)C/C=C\CCCCCCCC(=O)O`: the Potency result is “inactive”.

With `CCC=CC#N`, the Potency result was “inactive”.

For the compound `CCC(=O)C1CC(C(C)C)CC=C1C` (stereo not given), the Potency entry was “inactive”.

Take `O=C(/C=C/c1ccc(O)c(O)c1)O[C@@H]1C[C@@](OC(=O)/C=C/c2ccc(O)c(O)c2)(C(=O)O)C[C@@H](O)[C@@H]1O`: the Potency result is “inactive”.

As to `CCCC(C(=O)OCCN(CC)CC)(c1ccccc1)c1ccccc1`, the Potency is 8.49 µM (active).

In the case of `CN1CCCC(CC2c3ccccc3Sc3ccccc32)C1` (stereo not given), the Potency is 4.77 µM (active).

With `OC[C@H]1O[C@@H](n2cnc3c(=S)nc[nH]c32)[C@H](O)[C@@H]1O`, the Potency result was “inactive”.

`CCOC(=O)OC(C)OC(=O)[C@@H]1N2C(=O)[C@@H](NC(=O)[C@H](N)c3ccccc3)[C@H]2SC1(C)C` (stereo not given in full): the Potency entry was “inactive”.

Consider `Cc1ccco1`, for which the Potency entry was “inactive”.

In the case of `CN1C(=O)N(c2ccccc2Br)Cc2cnc(Nc3ccc4c(c3)OCC(CO)O4)nc21` (stereo not given), the Potency was 43.6 µM (active).
